Where a name gives a salt, the structure may show the parent alone. ± gives the standard deviation of the averaged measurements.

Common to all, as to experiment: growth (OD600 after 10 h); higher = more growth (less inhibition)
Test [1] deals with E. coli TESEC Alr+ wild-type control. The settings on record: compound 0.1 mM; raw OD600 reference: median of DMSO wells 0.241, cell-free background 0.041. The method, then:
(§1)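 TESEC Mtb Alr E. coli, or the Alr+ wild-type control, in 384-well plates with Prestwick library compounds at 0.1 mM and 1% DMSO, across arabinose induction levels of 1E3 to 1E7 nM. Growth is read as OD600 after 10 h at 37 °C in triplicate biological replicates.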

The test system of test [2] is E. coli TESEC Mtb Alr. As to conditions: compound 0.1 mM. As for the experimental part:
as §1

Another test relates to E. coli TESEC Mtb Asd. The settings on record: compound 0.1 mM. The method, then: (§2)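 TESEC E. coli strains in which the native enzyme is deleted and replaced by arabinose-inducible Mtb Asd, DapB, CysH or TrpD, each grown in its selective medium. Strains were screened against the Prestwick library at 0.1 mM and 1% DMSO in 384-well format at low and high arabinose induction. Growth is read as OD600 after 10 h in triplicate.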

Test [3] relates to E. coli TESEC Mtb Alr. The settings on record: compound 0.1 mM. As for the experimental part: (§3)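 TESEC Mtb Alr E. coli (ΔaraC ΔtolC ΔentC Δalr ΔdadX, arabinose-inducible Mtb Alr) or the Alr+ wild-type control strain, grown in defined M9-fructose medium without D-alanine in 96-well plates with Prestwick library compounds at 0.1 mM and 1% DMSO. Low Alr induction is 0.1 µM arabinose and high induction is 10 mM arabinose.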
This is another data set of the same source.

The next test concerns E. coli TESEC Mtb DapB. As to conditions: compound 0.1 mM. As for the experimental part:
as §2

Test [4] has as its system E. coli TESEC Alr+ wild-type control. As to conditions: compound 0.1 mM; raw OD600 reference: median of DMSO wells 0.49, cell-free background 0.052. The method, then:
as §3

Setting [5] is: arabinose 1000 nM, raw OD600 reference: median of DMSO wells 0.294, cell-free background 0.041.
The mark [6] stands for this setting: arabinose 10000 nM, raw OD600 reference: median of DMSO wells 0.264, cell-free background 0.041.
[7] abbreviates: arabinose 100000 nM, raw OD600 reference: median of DMSO wells 0.201, cell-free background 0.041.
The mark [8] stands for this setting: arabinose 1000000 nM, raw OD600 reference: median of DMSO wells 0.193, cell-free background 0.041.
[9] abbreviates: arabinose 10000000 nM, raw OD600 reference: median of DMSO wells 0.146, cell-free background 0.041.
[10] abbreviates: arabinose induction (level): High, raw OD600 reference: median of DMSO wells 0.331, cell-free background 0.041.
Setting [11] is: arabinose induction (level): Low, raw OD600 reference: median of DMSO wells 0.417, cell-free background 0.041.
The mark [12] stands for this setting: arabinose 100 nM, raw OD600 reference: median of DMSO wells 0.413, cell-free background 0.052.
Where [13] appears, read: arabinose 10000000 nM, raw OD600 reference: median of DMSO wells […], cell-free background 0.052.
The mark [14] stands for this setting: arabinose induction (level): High, raw OD600 reference: median of DMSO wells […], cell-free background 0.041.
Setting [15] is: arabinose induction (level): Low, raw OD600 reference: median of DMSO wells 0.227, cell-free background 0.041.

As to `CC(C(=O)O)c1ccc(N2Cc3ccccc3C2=O)cc1` (configuration not stated) [Indoprofen], the growth in test [1] is 0.219 ± 0.011; in the test on E. coli TESEC Mtb Alr [2] (setting [5]), 0.264 ± 0.018; with E. coli TESEC Mtb Alr [2] (setting [6]), 0.249 ± 0.0066; in the test on E. coli TESEC Mtb Alr [2] (setting [7]), 0.178 ± 0.0022; in the test with E. coli TESEC Mtb Alr [2] (setting [8]), 0.189 ± 0.0034; in the test on E. coli TESEC Mtb Alr [2] (setting [9]), 0.128 ± 0.0066. Besides, the growth worked out at 0.345 ± 0.075 in the test with E. coli TESEC Mtb Asd (setting [10]), 0.353 ± 0.053 in the test with E. coli TESEC Mtb Asd (setting [11]), 0.424 ± 0.013 in the test on E. coli TESEC Mtb Alr [3] (setting [12]) and 0.361 ± 0.007 in the test on E. coli TESEC Mtb Alr [3] (setting [13]).

Consider `Cc1ccccc1C(OCCN(C)C)c1ccccc1` (configuration not stated) [Orphenadrine hydrochloride], for which the growth turned out to be 0.208 ± 0.013 in test [1]; 0.18 ± 0.015 with E. coli TESEC Mtb Asd (setting [10]); 0.383 ± 0.063 in the test with E. coli TESEC Mtb Asd (setting [11]); 0.19 ± 0.0094 in the test with E. coli TESEC Mtb DapB (setting [14]); 0.241 ± 0.021 in the test with E. coli TESEC Mtb DapB (setting [15]); 0.463 ± 0.043 in test [4]. Moreover, the growth came out at 0.412 ± 0.013 in the test on E. coli TESEC Mtb Alr [3] (setting [12]) and 0.321 ± 0.029 in the test with E. coli TESEC Mtb Alr [3] (setting [13]).

With `Cc1cc(C(=O)NNCc2ccccc2)no1` [Isocarboxazid], the growth in test [1] turned out to be 0.253 ± 0.0036; in the test on E. coli TESEC Mtb Asd (setting [10]), 0.492 ± 0.0092; with E. coli TESEC Mtb Asd (setting [11]) it was 0.441 ± 0.039; with E. coli TESEC Mtb DapB (setting [14]), 0.211 ± 0.023; with E. coli TESEC Mtb DapB (setting [15]) it was 0.239 ± 0.035; in test [4] it was 0.463 ± 0.036. The growth in the test on E. coli TESEC Mtb Alr [3] (setting [12]) is 0.402 ± 0.014; in the test on E. coli TESEC Mtb Alr [3] (setting [13]), 0.362 ± 0.013.

Consider `CC1=C(/C=C/C(C)=C/C=C/C(C)=C/C(=O)O)C(C)(C)CCC1` [Retinoic acid], for which the growth is 0.281 ± 0.008 in test [1]; 0.355 ± 0.11 with E. coli TESEC Mtb Asd (setting [10]); 0.41 ± 0.0091 in the test with E. coli TESEC Mtb Asd (setting [11]); 0.186 ± 0.0028 with E. coli TESEC Mtb DapB (setting [14]); 0.2256 ± 0.00047 in the test with E. coli TESEC Mtb DapB (setting [15]); 0.476 ± 0.045 in test [4]. The growth with E. coli TESEC Mtb Alr [3] (setting [12]) was 0.45 ± 0.0056; in the test with E. coli TESEC Mtb Alr [3] (setting [13]), 0.301 ± 0.013.

On to `C=CC1=C(C(=O)O)N2C(=O)[C@@H](NC(=O)/C(=N\O)c3csc(N)n3)[C@H]2SC1` [Cefdinir], for which the growth in test [1] was 0.0391 ± 0.00064; in the test with E. coli TESEC Mtb Alr [2] (setting [5]), 0.0401 ± 0.0026; in the test on E. coli TESEC Mtb Alr [2] (setting [6]), 0.0401 ± 0.00087; in the test with E. coli TESEC Mtb Alr [2] (setting [7]), 0.038 ± 0.0008; with E. coli TESEC Mtb Alr [2] (setting [8]) it was 0.0415 ± 0.0031; in the test on E. coli TESEC Mtb Alr [2] (setting [9]), 0.0408 ± 0.0009. The growth was 0.0771 ± 0.0071 in the test with E. coli TESEC Mtb Asd (setting [10]), 0.0475 ± 0.00091 with E. coli TESEC Mtb Asd (setting [11]), 0.0463 ± 0.00075 with E. coli TESEC Mtb Alr [3] (setting [12]) and 0.0569 ± 0.0017 in the test on E. coli TESEC Mtb Alr [3] (setting [13]).

Consider `CCN1CCCC1CNC(=O)c1cc(S(N)(=O)=O)ccc1OC` (configuration not stated) [Sulpiride], for which the growth in test [1] worked out at 0.2503 ± 0.0019; in the test on E. coli TESEC Mtb Alr [2] (setting [5]), 0.291 ± 0.012; in the test with E. coli TESEC Mtb Alr [2] (setting [6]) it was 0.248 ± 0.0039; in the test with E. coli TESEC Mtb Alr [2] (setting [7]) it was 0.198 ± 0.02; in the test on E. coli TESEC Mtb Alr [2] (setting [8]) it was 0.174 ± 0.0021; in the test with E. coli TESEC Mtb Alr [2] (setting [9]) it was 0.147 ± 0.0072. Also, the growth in the test on E. coli TESEC Mtb Asd (setting [10]) is 0.309 ± 0.099; with E. coli TESEC Mtb Asd (setting [11]) it was 0.423 ± 0.023; in the test with E. coli TESEC Mtb Alr [3] (setting [12]) it was 0.419 ± 0.0074; in the test with E. coli TESEC Mtb Alr [3] (setting [13]), 0.35 ± 0.017.

For `CN(C)CC/C=C1\c2ccccc2CSc2ccccc21` [Dosulepin hydrochloride], the growth in test [1] was determined as 0.168 ± 0.0019; in the test on E. coli TESEC Mtb Alr [2] (setting [5]), 0.208 ± 0.0074; with E. coli TESEC Mtb Alr [2] (setting [6]), 0.309 ± 0.019; with E. coli TESEC Mtb Alr [2] (setting [7]) it was 0.211 ± 0.0092; in the test with E. coli TESEC Mtb Alr [2] (setting [8]) it was 0.146 ± 0.0095; in the test with E. coli TESEC Mtb Alr [2] (setting [9]), 0.163 ± 0.0079. In addition, the growth was determined as 0.14 ± 0.0062 with E. coli TESEC Mtb Asd (setting [10]), 0.263 ± 0.0048 in the test on E. coli TESEC Mtb Asd (setting [11]), 0.413 ± 0.013 in the test with E. coli TESEC Mtb Alr [3] (setting [12]) and 0.308 ± 0.0073 in the test on E. coli TESEC Mtb Alr [3] (setting [13]).

On to `Cc1cc2c(cc1S(N)(=O)=O)S(=O)(=O)CCC2` [Meticrane], for which the growth worked out at 0.252 ± 0.0068 in test [1]; 0.292 ± 0.011 in the test with E. coli TESEC Mtb Alr [2] (setting [5]); 0.259 ± 0.012 with E. coli TESEC Mtb Alr [2] (setting [6]); 0.234 ± 0.034 with E. coli TESEC Mtb Alr [2] (setting [7]); 0.172 ± 0.013 with E. coli TESEC Mtb Alr [2] (setting [8]); 0.142 ± 0.0066 with E. coli TESEC Mtb Alr [2] (setting [9]). The growth in the test on E. coli TESEC Mtb Asd (setting [10]) was 0.389 ± 0.044; in the test with E. coli TESEC Mtb Asd (setting [11]) it was 0.425 ± 0.049; in the test with E. coli TESEC Mtb Alr [3] (setting [12]), 0.408 ± 0.0074; with E. coli TESEC Mtb Alr [3] (setting [13]), 0.254 ± 0.17.

`COc1ccc(-c2cc(=O)c3c(O)cc(O[C@@H]4O[C@H](CO[C@@H]5O[C@@H](C)[C@H](O)[C@@H](O)[C@H]5O)[C@@H](O)[C@H](O)[C@H]4O)cc3o2)cc1O` [Diosmin]: the growth in test [1] came out at 0.296 ± 0.0078; in the test with E. coli TESEC Mtb Alr [2] (setting [5]) it was 0.334 ± 0.01; with E. coli TESEC Mtb Alr [2] (setting [6]), 0.277 ± 0.0034; in the test with E. coli TESEC Mtb Alr [2] (setting [7]), 0.248 ± 0.011; with E. coli TESEC Mtb Alr [2] (setting [8]), 0.192 ± 0.013; in the test with E. coli TESEC Mtb Alr [2] (setting [9]) it was 0.1645 ± 0.00064. In addition, the growth with E. coli TESEC Mtb Asd (setting [10]) was 0.421 ± 0.085; in the test on E. coli TESEC Mtb Asd (setting [11]), 0.358 ± 0.04; with E. coli TESEC Mtb Alr [3] (setting [12]), 0.437 ± 0.026; in the test with E. coli TESEC Mtb Alr [3] (setting [13]) it was 0.426 ± 0.065.

As to `CC(=O)[C@H]1CC[C@H]2[C@@H]3CCC4=CC(=O)CC[C@]4(C)[C@H]3CC[C@]12C` [Progesterone], the growth in test [1] worked out at 0.139 ± 0.0043; in the test on E. coli TESEC Mtb Asd (setting [10]), 0.143 ± 0.0076; in the test on E. coli TESEC Mtb Asd (setting [11]), 0.219 ± 0.012; in the test with E. coli TESEC Mtb DapB (setting [14]) it was 0.178 ± 0.015; in the test on E. coli TESEC Mtb DapB (setting [15]), 0.182 ± 0.013; in test [4], 0.101 ± 0.0049. The figures for the growth with E. coli TESEC Mtb Alr [3] (setting [12]) and with E. coli TESEC Mtb Alr [3] (setting [13]) were 0.292 ± 0.059 and 0.0648 ± 0.0061, respectively.
